# Results reported in PubChem BioAssay.
# Values without a mark were called inactive. For some assays here: Results with a measured potency or affinity are listed apart. Activity calls are given as the source filed them. Unless noted, the rule behind the calls is not given here.
# Assays:
# [1] = antimalarial activity against Dd2 strain (AID 2302;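 active = growth inhibition above 50% at the single 2 µM test dose, taken to imply half-maximal potency below 2 µM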;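 note: 0% = DMSO untreated growth and 100% = chloroquine plus artemisinin killed control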); details: P. falciparum Dd2 in RBCs, LDH growth readout, 72 h; at 2 µM; active compounds read high
# [2] = human hepatoma cell viability loss – ATP luminescence, cytotoxicity control for P. falciparum antimalarial project, primary screen (AID 2303;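 active = inhibition above 50%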;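 note: 0% = DMSO wells and 100% = digitonin-killed cells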); details: HepG2 viability, 24-48 h, at 10 µM, active compounds read high
# [3] = molecular target: L-lactate dehydrogenase (Plasmodium falciparum (isolate CDC / Honduras)) (UniProt Q27743); experiment: PfLDH activity inhibition – cell lysate, 3D7 strain, counter-screen for P. falciparum growth inhibition project (AID 2304);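 note: 0% = vehicle and 100% = reference inhibitor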; details: P. falciparum 3D7 crude extract, LDH APAD/NBT absorbance; at 2 µM; active compounds read high
# [4] = inhibition of 3D7 malaria parasite growth – strain 3D7 (AID 2306);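 note: 0% = DMSO wells and 100% = chloroquine plus artemisinin control wells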; details: P. falciparum 3D7 erythrocytic growth, LDH absorbance, 72 h; at 2 µM; active compounds read high
# [5] = molecular target: Calcium-dependent protein kinase 1 (Plasmodium falciparum (isolate 3D7)) (UniProt P62344); experiment: PfCDPK1 kinase inhibitors, biochemical, TCAMS library (AID 1159585; cut-off not given, nearly all actives have IC50 up to about 0.98 µM;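 note: inhibitors leave more ATP so luminescence rises with inhibition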); details: recombinant PfCDPK1, Kinase-Glo ATP depletion luminescence
# [6] = molecular target: Plasmodium falciparum protein kinase 6 (PK6, PF3D7_1337100) (UniProt Q8IDW1); experiment: PfPK6 kinase inhibitors, biochemical, TCAMS library (AID 1159586); details: recombinant PfPK6, Kinase-Glo ATP depletion luminescence
# [7] = molecular target: Protein kinase 7 (PK7), Plasmodium falciparum 3D7 (PF3D7_0213400) (UniProt Q7YTF7); experiment: inhibition of Plasmodium PK7 catalytic activity – biochemical, TCAMS antimalarial set, Kinase-Glo luminescence (AID 1159587); details: recombinant PfPK7, Kinase-Glo ATP depletion luminescence
# [8] = molecular target: Calcium-dependent protein kinase 4 (Plasmodium falciparum (isolate 3D7)) (UniProt Q8IBS5); experiment: PfCDPK4 kinase inhibitors, biochemical, TCAMS library (AID 1159588; cut-off not given, nearly all actives have IC50 up to about 0.91 µM); details: recombinant PfCDPK4, Kinase-Glo ATP depletion luminescence
# Sequence of Calcium-dependent protein kinase 4 (Plasmodium falciparum (isolate 3D7)) (Q8IBS5 whole entry, looked up): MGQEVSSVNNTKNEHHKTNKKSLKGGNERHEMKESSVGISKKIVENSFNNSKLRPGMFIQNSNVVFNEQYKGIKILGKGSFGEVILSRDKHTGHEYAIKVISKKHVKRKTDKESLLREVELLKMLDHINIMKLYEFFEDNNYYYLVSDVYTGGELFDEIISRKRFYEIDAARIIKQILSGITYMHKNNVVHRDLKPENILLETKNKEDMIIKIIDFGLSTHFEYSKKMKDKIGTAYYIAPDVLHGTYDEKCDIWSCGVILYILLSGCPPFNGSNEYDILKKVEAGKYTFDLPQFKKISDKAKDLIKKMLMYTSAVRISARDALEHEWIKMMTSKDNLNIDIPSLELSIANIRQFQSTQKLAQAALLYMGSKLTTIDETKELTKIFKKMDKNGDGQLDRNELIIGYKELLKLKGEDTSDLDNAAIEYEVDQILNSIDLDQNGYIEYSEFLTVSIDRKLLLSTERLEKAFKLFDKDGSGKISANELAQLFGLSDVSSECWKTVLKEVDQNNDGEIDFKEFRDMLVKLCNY
# Sequence of Protein kinase 7 (PK7), Plasmodium falciparum 3D7 (PF3D7_0213400) (Q7YTF7 1-343): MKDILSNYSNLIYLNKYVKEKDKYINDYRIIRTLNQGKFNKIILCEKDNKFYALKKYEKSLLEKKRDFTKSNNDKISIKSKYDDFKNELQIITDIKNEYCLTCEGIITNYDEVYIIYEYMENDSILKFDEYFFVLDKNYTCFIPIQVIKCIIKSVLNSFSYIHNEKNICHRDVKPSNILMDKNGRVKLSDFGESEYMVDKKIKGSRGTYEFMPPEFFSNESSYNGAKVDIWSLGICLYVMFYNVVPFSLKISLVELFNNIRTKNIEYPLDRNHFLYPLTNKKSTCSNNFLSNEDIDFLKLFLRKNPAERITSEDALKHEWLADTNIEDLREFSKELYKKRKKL
# Sequence of Calcium-dependent protein kinase 1 (Plasmodium falciparum (isolate 3D7)) (P62344 whole entry, looked up): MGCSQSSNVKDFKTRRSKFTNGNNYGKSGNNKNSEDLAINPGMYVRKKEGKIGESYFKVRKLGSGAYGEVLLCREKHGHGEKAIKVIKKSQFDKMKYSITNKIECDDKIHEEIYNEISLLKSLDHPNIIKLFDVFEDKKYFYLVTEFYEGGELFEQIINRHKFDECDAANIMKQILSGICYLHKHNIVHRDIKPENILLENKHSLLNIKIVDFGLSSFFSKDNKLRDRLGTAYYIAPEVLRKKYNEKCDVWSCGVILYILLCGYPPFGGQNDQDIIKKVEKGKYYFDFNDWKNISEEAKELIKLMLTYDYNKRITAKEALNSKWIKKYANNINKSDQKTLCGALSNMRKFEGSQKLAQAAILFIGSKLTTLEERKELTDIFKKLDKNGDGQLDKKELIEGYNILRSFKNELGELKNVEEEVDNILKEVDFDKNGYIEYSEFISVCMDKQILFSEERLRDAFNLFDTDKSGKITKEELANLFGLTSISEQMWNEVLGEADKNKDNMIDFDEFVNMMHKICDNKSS
# Sequence of Plasmodium falciparum protein kinase 6 (PK6, PF3D7_1337100) (Q8IDW1 1-305): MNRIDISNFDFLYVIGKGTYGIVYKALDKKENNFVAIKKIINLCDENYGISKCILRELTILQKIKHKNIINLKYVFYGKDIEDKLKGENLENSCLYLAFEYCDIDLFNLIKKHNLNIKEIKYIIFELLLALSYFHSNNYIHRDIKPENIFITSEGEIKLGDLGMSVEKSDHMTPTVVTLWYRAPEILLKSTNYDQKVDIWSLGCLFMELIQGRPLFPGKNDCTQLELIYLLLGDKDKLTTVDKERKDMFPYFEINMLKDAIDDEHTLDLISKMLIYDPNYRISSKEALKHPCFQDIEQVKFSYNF
# Sequence of L-lactate dehydrogenase (Plasmodium falciparum (isolate CDC / Honduras)) (Q27743 whole entry, looked up): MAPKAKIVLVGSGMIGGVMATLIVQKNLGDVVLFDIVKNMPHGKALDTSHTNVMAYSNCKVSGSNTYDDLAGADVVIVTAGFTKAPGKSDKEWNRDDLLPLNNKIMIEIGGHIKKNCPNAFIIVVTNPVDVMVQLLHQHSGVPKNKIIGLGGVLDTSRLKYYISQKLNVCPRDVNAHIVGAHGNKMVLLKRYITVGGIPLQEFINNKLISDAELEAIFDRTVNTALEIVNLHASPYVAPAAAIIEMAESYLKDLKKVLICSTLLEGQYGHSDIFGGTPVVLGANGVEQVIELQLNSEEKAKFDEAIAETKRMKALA
Compound,growth inhibition [1],inhibition [2],inhibition [3] [%],growth inhibition [4],outcome [5],outcome [6],outcome [7],outcome [8]
Cc1[nH]c(C)c(-c2ccc(Oc3ccc(OC(F)(F)F)cc3)cc2)c(=O)c1I,96% (active),3%,-3,95% (active),inactive,inactive,inactive,inactive
CC(C)(C)NCCN(Cc1ccc(-c2ccc(C(F)(F)F)cc2)cc1)C(=O)Cn1c(CCc2cccc(F)c2F)nc(=O)c2c1CCC2,48%,6%,6,95% (active),inactive,inactive,inactive,inactive
COc1cc2c(cc1OC)CN(c1cc(N)c3cc(OC)c(OC)cc3n1)CC2,99% (active),23%,-3,100% (active),inactive,inactive,inactive,inactive
Oc1ccc(CN2CCC(NCc3cccc(C(F)(F)F)c3)CC2)cc1,64% (active),10%,5,101% (active),inactive,inactive,inactive,inactive
CCCC(=O)Nc1ccc(OCCCCN(CC(C)(C)C)c2ccc(C#N)c(C(F)(F)F)c2)cc1,69% (active),9%,-1,83% (active),inactive,inactive,inactive,inactive
Cc1cccc2[nH]c(-c3cccc(-c4ccc(NC(=O)Nc5ccc(Cl)c(Cl)c5)cc4)c3)nc12,83% (active),53% (active),7,102% (active),inactive,inactive,inactive,inactive
CCOc1cc(C)c(C2CCN(CCCCNC(=O)c3ccc(NC(=O)c4ccc(Cl)cc4)cc3)CC2)cc1C,87% (active),10%,1,100% (active),inactive,inactive,inactive,inactive
Nc1nc(N)c2c(ccc3c2ncn3Cc2ccccc2)n1,96% (active),71% (active),4,96% (active),inactive,inactive,inactive,inactive
O=c1cc(NCCCNCc2ccc(Cl)c(Cl)c2)[nH]c2ccc(C(F)(F)F)cc12,68% (active),10%,-5,103% (active),inactive,inactive,inactive,inactive
CCN1CCN(c2cc(C)c3cc(NC(=O)c4cccc([N+](=O)[O-])c4)ccc3n2)CC1,73% (active),74% (active),-3,99% (active),inactive,inactive,inactive,inactive
CC1CCCCC1N(C)C1CCN(CCCNC(=O)C=Cc2ccccc2Cl)CC1 (stereo not given),14%,30%,3,100% (active),inactive,inactive,inactive,inactive
Cc1nc(NCc2ccccc2)cc(NCC(O)c2ccc(O)cc2)n1 (stereo not given),10%,5%,-2,85% (active),inactive,inactive,inactive,inactive
COc1ccc(C2CCN(CCN3CCC(NC(=O)c4ccc(-c5cccc(C(F)(F)F)c5C(F)(F)F)cc4)CC3)CC2)c(OC)c1,61% (active),35%,-4,102% (active),inactive,inactive,inactive,inactive
c1cc2nc(CCCc3nc4ccc(C5=N[C@H]6CCCC[C@H]6N5)cc4[nH]3)[nH]c2cc1C1=N[C@@H]2CCCC[C@@H]2N1,84% (active),10%,-2,85% (active),inactive,inactive,inactive,inactive
Cc1ccc(Nc2nc(C)cc(NCc3ccc(-n4ccnc4)cc3)n2)cc1,100% (active),33%,1,101% (active),inactive,inactive,inactive,inactive
COCCN1CCN(Cc2ccc(-c3cccc(-c4nc5ccccc5[nH]4)c3)cc2)CC1,10%,32%,0,93% (active),inactive,inactive,inactive,inactive
O=C(Nc1ccc(-c2ccc(-c3nc4ccc(C(F)(F)F)cc4[nH]3)s2)cc1)c1ccoc1,54% (active),9%,3,94% (active),inactive,inactive,inactive,inactive
CC(C)(C)c1ccc2nc(-c3ccc(C(=O)NCc4cccc(C(F)(F)F)c4)cc3)[nH]c2c1,26%,9%,-1,98% (active),inactive,inactive,inactive,inactive
O=C(CSc1nc(-c2ccccc2Cl)ns1)Nc1cccc(F)c1,81% (active),-5%,-1,93% (active),inactive,inactive,inactive,inactive
Cc1ccnc(NC(c2ccc(Cl)c([N+](=O)[O-])c2)c2ccc3cccnc3c2O)c1 (stereo not given),57% (active),47%,6,89% (active),inactive,inactive,inactive,inactive

Compound,growth inhibition [1],inhibition [2],inhibition [3] [%],growth inhibition [4],outcome [5],outcome [6],outcome [7],outcome [8]
CC(C)(C)NCCN(Cc1ccc(-c2ccc(C(F)(F)F)cc2)cc1)C(=O)Cn1c(SCc2ccc(F)cc2)nc(=O)c2c1CCC2,84% (active),64% (active),0,97% (active),inactive,inactive,inactive,inactive
NC(=O)c1c(Cl)nc2ccccc2c1Cl,-2%,2%,-2,91% (active),inactive,inactive,inactive,inactive
CC(=O)Nc1ccc(C(=O)Nc2cccc(-c3ccc(-c4nc5ccccc5[nH]4)cc3)c2)cn1,93% (active),12%,0,100% (active),inactive,inactive,inactive,inactive
Cc1cc(C(=O)OCC(=O)Nc2c(C)n(C)n(-c3ccccc3)c2=O)c(C)n1-c1ccc(F)cc1,99% (active),-4%,-1,100% (active),inactive,inactive,inactive,inactive
N#Cc1cccc(Nc2nccc(NCC(O)c3cccc(C(F)(F)F)c3)n2)c1 (stereo not given),84% (active),4%,-3,99% (active),inactive,inactive,inactive,inactive
c1cc(CNC2CCN(CC3CCCCC3)CC2)cc(-n2ccnc2)c1,97% (active),3%,1,102% (active),inactive,inactive,inactive,inactive
COc1ccc(CNC2CCN(C)CC2)cc1-c1ccc(S(=O)(=O)NCCN2CCCC2)s1,1%,2%,-2,90% (active),inactive,inactive,inactive,inactive
COC(=O)Cn1c(C2CCN(CC3CCC(NC(=O)/C=C/c4ccc(Cl)c(Cl)c4)CC3)CC2)nc2ccccc21 (stereo not given),17%,12%,4,95% (active),inactive,inactive,inactive,inactive
O=C(Nc1ccc(CN2CCOCC2)cc1)c1ccc(-c2ccc(Br)cc2)o1,-4%,3%,-2,92% (active),inactive,inactive,inactive,inactive
CS(=O)(=O)c1ccc2c(c1)CCN(CCC1CCC(NC(=O)C(=Cc3cccc(C#N)c3)c3ccc(-c4ccccc4)cc3)CC1)CC2 (stereo not given),13%,24%,-6,99% (active),inactive,inactive,inactive,inactive
N#Cc1ccc(N[C@@H](CC2CCCCC2)C(=O)NCc2cc(Cl)cc(Cl)c2)c2ccccc12,88% (active),34%,0,94% (active),inactive,inactive,inactive,inactive
CCN1CCN(c2ccc(Nc3c4ccccc4nc4ccccc34)cc2)CC1,100% (active),24%,-2,99% (active),inactive,inactive,inactive,inactive
CCC(CC)n1cc2c(ccc3nc(N)nc(N)c32)n1,-2%,61% (active),4,91% (active),inactive,inactive,inactive,inactive
O=C(NCC1CC1)C1CCN(C(c2ccccc2)c2nc3ccccc3s2)CC1 (stereo not given),49%,-3%,8,92% (active),inactive,inactive,inactive,inactive
Cc1ccc(C)c2sc(N3CCN(C(=O)c4ccc([N+](=O)[O-])o4)CC3)nc12,89% (active),-2%,2,96% (active),inactive,inactive,inactive,inactive
O=C(c1ccco1)N1CCN(c2ccc([N+](=O)[O-])c(NC3CC3)c2)CC1,99% (active),-8%,0,101% (active),inactive,inactive,inactive,inactive
CCCCCCn1c2c(c(=N)c3c1CCC3)CCC2,83% (active),32%,-3,97% (active),inactive,inactive,inactive,inactive
Cc1ccccc1N1CCN(c2ccc(C(=O)NC(C)C)cn2)CC1,91% (active),13%,-2,89% (active),inactive,inactive,inactive,inactive
O=C(NC1CCCc2ccccc21)[C@@H]1CCCN1C(=O)c1ccc(O)c(-c2ccc(Cl)c(Cl)c2)c1 (stereo not given in full),99% (active),-6%,-2,99% (active),inactive,inactive,inactive,inactive
C=CCn1c(SCC(=O)Nc2cc(C)ccc2OC)nc2sc(C)cc2c1=O,86% (active),6%,-5,100% (active),inactive,inactive,inactive,inactive
